# Shown are actives, neighbours in structure and some others; about 1.5% of the full set was active somewhere.
# Bcl-xL primary – inhibitors of human Bcl-xL, primary screen, biochemical, fluorescence polarization, HTS | GST-Bcl-xL / FITC-Bim BH3 peptide fluorescence polarization | 0.7% of 320,000 active | inhibition, % at 10.9 µM;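 active means inhibition above the mean of all tested compounds plus 3 SD, cutoff set per campaign, cut at about 30% in these data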;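 further: 0% = DMSO wells and 100% = unlabeled Bim-BH3 peptide competitor; inhibitors lower millipolarization by displacing the labeled peptide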
# Target sequence (Q07817 whole entry, looked up): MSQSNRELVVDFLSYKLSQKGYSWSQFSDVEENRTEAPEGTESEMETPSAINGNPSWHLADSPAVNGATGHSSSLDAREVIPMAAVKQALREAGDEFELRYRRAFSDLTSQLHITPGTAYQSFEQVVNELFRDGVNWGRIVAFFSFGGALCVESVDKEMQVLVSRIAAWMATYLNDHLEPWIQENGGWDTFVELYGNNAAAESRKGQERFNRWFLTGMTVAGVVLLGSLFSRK
# MCL1 BIM primary – inhibitors of MCL1 binding to BIM-BH3, primary screen, biochemical, fluorescence polarization; inhibition, % at 10.9 µM; GST-MCL1 / FITC-Bim-BH3 fluorescence polarization; AID 2057, 2009; Induced myeloid leukemia cell differentiation protein Mcl-1 (Homo sapiens), Q07820; 0.68% of 320,000 active;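 active means inhibition above the mean inhibition of all tested compounds plus 3 SD, set per campaign, cut at about 40% in these data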;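 further: 0% = DMSO wells and 100% = unlabeled Bim-BH3 peptide control; higher means more loss of mP so more displacement of Bim peptide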
# eLon inh – inhibitors of E. coli Lon protease, primary screen, biochemical, fluorescence polarization | inhibition, % at 7.94 µM | purified E. coli Lon protease | 0.42% of 360,000 active; in the data active means inhibition above about 13%, passing the limit was not always enough;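 further: 0% = enzyme with probe and DMSO and 100% = no enzyme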
# EBV gp42 block – Epstein-Barr virus gp42 inhibitors, primary screen, biochemical, uHTS, fluorescence polarization; Glycoprotein 42 (Epstein-Barr virus (strain AG876)), Q1HVG2; 0.42% of 220,000 active; AID 1085, 2008; Fluorescence polarization binding assay, mP read-out; inhibition, % (tested at 21.74 µM); in the data active means inhibition above about 50%
# Target sequence (Q1HVG2 whole entry, looked up): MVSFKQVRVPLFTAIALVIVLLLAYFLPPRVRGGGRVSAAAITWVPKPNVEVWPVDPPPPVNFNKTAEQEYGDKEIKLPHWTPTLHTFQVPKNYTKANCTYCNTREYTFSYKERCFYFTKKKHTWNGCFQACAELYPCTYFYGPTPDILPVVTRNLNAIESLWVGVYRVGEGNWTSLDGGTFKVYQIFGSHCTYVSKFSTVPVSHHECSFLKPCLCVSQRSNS
# GLD-1 TGE inh – GLD-1/TGE RNA complex disruptors, primary screen, biochemical, fluorescence polarization. Female germline-specific tumor suppressor gld-1 (Caenorhabditis elegans), Q17339. purified GLD-1 + fluorescein TGE RNA. inhibition, % at 5.96 µM. 0.44% of 320,000 active;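 active means percent inhibition above a per-plate cutoff, the plate mean of test compounds plus 3 SD, cut at about 30% in these data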;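 further: 0% = DMSO wells with GLD-1 and probe and 100% = wells lacking GLD-1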
# MEX-5 binding – MEX-5 zinc finger RNA-binding disruptors – biochemical, C. elegans, fluorescence polarization, MLPCN library, primary screen. AID 1832, 2009. activity score (negative = inhibition of binding), % at 10 µM. 0.38% of 300,000 active. MEX-5/FITC-TCR2 RNA binding; active compounds read low;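 active means inhibition past about -25% in most replicates, and total fluorescence under double the plate's negative control median, limit read from the data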;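 further: 0% = DMSO and -100% = 5 µM competing unlabeled TCR2 RNA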
# * marks the source's active call; other numbers are inactive results; nt = no result shown; + = active, no number.
SMILES,Bcl-xL primary,MCL1 BIM primary,eLon inh,EBV gp42 block,GLD-1 TGE inh,MEX-5 binding
Cc1nc2cc(N)ccc2n1C1CCCCC1,0,4,-3,-10,1,-39*
O=C(NCC1CCCO1)c1ccc(N2C(=O)C3CCCCC3C2=O)cc1 (configuration not stated),-1,-1,-2,nt,-1,4
Cc1nc2ccc(S(=O)(=O)NCC(=O)NCCN3CCCCCC3)cc2s1,41*,42*,0,-2,-7,0
c1ccc(-c2ccnc3nc(N4CCN(c5ccccc5)CC4)nn23)cc1,2,0,-8,72*,3,-10
O=C(OCCN1C(=O)c2cccc3c(N4CCOCC4)ccc(c23)C1=O)c1cc(Cl)cc(Cl)c1,nt,nt,nt,132*,nt,nt
O=Cc1sc([O-])nc1-[n+]1ccc2ccccc2c1,47*,41*,nt,13,22,-6
COC(=O)[C@@]1(Cc2ccccc2)[C@H]2C(=O)N(C)C(=O)[C@H]2[C@H]2CN=C(SCc3ccc(Cl)cc3)N21,nt,nt,-1,nt,nt,nt
Cc1ccc(N(CC(=O)NC2CCCC2)C(=O)c2nsc(Cl)c2Cl)cc1,0,4,6,nt,1,-2
COc1ccc(NC(=O)N2c3ccc(OC)cc3C(C)=CC2(C)C)cc1,11,0,-1,7,16,1
CCN1CCn2c3c(c4cc(Cl)ccc42)CCCC31 (configuration not stated),4,-5,4,-8,6,-1
COc1ccc(NC(=O)c2cc(C3CCCCN3C(=O)c3cc(C(C)(C)C)nn3C)on2)c(C)c1 (configuration not stated),nt,nt,-4,nt,nt,nt
CCCN1C(=O)/C(=C\C=C2\N(CC)c3ccccc3C2(C)C)SC1=S,nt,nt,-139,+,nt,1
CCN1C(=C(C#N)C#N)C=Cc2cc(C)ccc21,25,18,-2,34,41*,0
O=C(COC(=O)C1CCN(S(=O)(=O)c2ccc(Cl)c(C(F)(F)F)c2)CC1)NCC1CCCO1 (configuration not stated),nt,nt,-2,nt,nt,nt
O=C(OCCN1C(=O)c2ccccc2C1=O)c1ccccc1,1,2,-17,-15,2,nt
Cc1ccc(N2CCOCC2)c2c1C(=O)c1ccccc1C2=O,2,1,-7,-8,2,-2
CCOC(=O)C(=O)C1=CN(Cc2ccccc2)C=C(C#N)C1,43*,47*,7,nt,25,1
COc1ccccc1CNc1ccc(Br)cn1,7,-6,2,nt,-94,1
CC(=O)Oc1cc2c3c(c1)/C(=C1/SC(=S)NC1=O)C(=O)N3C(C)(C)C=C2C,50*,10,3,9,9,1
O=C(COc1ccccc1Cl)c1ccc[nH]1,10,34,3,57*,3,0
CCC1c2ccc(C)n2CCN1C(=O)Nc1ccccc1OC (configuration not stated),50*,50*,16,-8,50*,-6
CCN(CC)S(=O)(=O)c1ccc2c(c1)nc(CCC(=O)Nc1ccc3c(c1)OCO3)n2CC,1,8,-3,-1,2,3
Nc1ccc(Oc2ccccc2F)nc1,14,8,-19,-3,32*,1
O=C(C[C@@H]1C/C=C\C[C@H](NC(=O)OCC2c3ccccc3-c3ccccc32)C(=O)O[C@H](c2ccccc2)CNC1=O)NCCO,nt,nt,-5,nt,7,nt
C=CC1=C2C=C(C3CC3)N(CC3CC3)C=C2C(=O)C(C)(OC(=O)c2ccco2)C1=O (configuration not stated),24,22,15,nt,15,-9
SMILES,Bcl-xL primary,MCL1 BIM primary,eLon inh,EBV gp42 block,GLD-1 TGE inh,MEX-5 binding
O=C(NNC(=O)c1cnccn1)c1cccc([N+](=O)[O-])c1,4,4,-5,-3,-2,-61*
CC(=O)N1c2ccc3ccccc3c2C2C=CCC2C1c1ccc(Br)cc1 (configuration not stated),37*,32,nt,30,41*,nt
COc1ccc2nc3cc(Cl)ccc3c(Nc3ccc(O)c(CN4CCN(C)CC4)c3)c2c1,nt,nt,5,nt,nt,nt
C/C(=N\N1CCN(C2c3ccccc3-c3ccccc32)CC1)c1ccncc1,4,-3,-5,117*,-2,-1
C=CCn1c(O)c(CN2CCOCC2)c(C)c(C#N)c1=O,39*,35,-3,nt,28,-5
Cn1c(N)c(C(=O)CSc2nnc(C3CC3)n2-c2ccccc2)c(=O)[nH]c1=O,nt,nt,5,nt,-2,nt
O=C(CN1C(=O)NC2(CCCC2)C1=O)OCc1cccc(Br)c1,-6,-3,-3,nt,-3,nt
COc1ccc(-c2coc3c(C(=O)N4CCN(C)CC4)cccc23)c(C)c1,nt,nt,-12,nt,nt,nt
COc1ccccc1C(C)NC(=O)CCC(=O)N1CCN(S(=O)(=O)c2ccc(Cl)cc2)CC1 (configuration not stated),nt,nt,-3,nt,nt,nt
CCc1ccc[n+](-c2[nH]c(=O)sc2/C=N/N=C(\[O-])CCn2c3ccccc3c3ccccc32)c1,21,32,10,27,14,-8
COc1cc(C(=O)Nc2nc3ccccc3[nH]2)ccc1OC(F)F,73*,-6,5,-8,1,2
Cc1ccc(C2=N/C(=C\c3c(C)nn(-c4ccccc4)c3N3CCCC3)C(=O)O2)cc1,-4,1,6,93*,-2,-9
COc1ccc(C(=O)Nc2nnc(Cc3cccs3)s2)cc1OC,4,-9,9,-12,0,0
Cc1ncn(-c2ccc(C(=O)Oc3ccccc3)cn2)n1,5,1,3,10,5,-2
COc1cccc(OC)c1OCC(O)CN1CCN(c2ccc(F)cc2)CC1 (configuration not stated),-2,2,7,nt,-1,2
COc1ccc(C(=O)NC(=S)Nc2cccnc2)cc1Cl,12,15,15,nt,52*,-2
O=C(CCc1ccccc1)Nc1ccccc1[N+](=O)[O-],1,-9,-3,-6,4,0
CCOC(=O)C1CCN(C(=O)C(=O)c2cn(CC(=O)N3CCCCCC3)c3ccccc23)CC1,11,3,14,nt,10,-1
Cc1c(NS(=O)(=O)c2cc(C(=O)NCc3cccc(Cl)c3)ccc2Cl)c(=O)n(-c2ccccc2)n1C,nt,nt,1,nt,nt,nt
CN(CC(=O)Nc1ccc(F)c(F)c1F)C(=O)c1n[nH]c(=O)c2ccccc12,nt,nt,-7,nt,2,nt
COc1ccc(CNC(=O)CCNS(=O)(=O)c2ccc(NC(C)=O)cc2)cc1OC,3,1,1,nt,3,nt

# Source: PubChem BioAssay (several laboratories)
